This passage reports composite z-score and z-score results from PubChem BioAssay.

The nature of assay [1]: binders of probe aFSTL3 on microarray, primary screen, stem cell growth factor project, biochemical, small-molecule microarray, fluorescence 635/667 (AID 1064).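 Note: measures binding of the biotinylated anti-FSTL3 antibody to printed compounds.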 As to conditions: higher = more signal.
The nature of assay [2]: binders from COS7 lysate, DM2A8 probe, primary screen, torsin A project, cell lysate, small-molecule microarray, fluorescence 635/667 (AID 1065). Particulars: higher = more signal, COS7 lysate expressing mutant human TOR1A.
Assay [3] is described as follows: binders of probe aFGF2 on microarray, primary screen, stem cell growth factor project, biochemical, small-molecule microarray, fluorescence 635/667 (AID 1067).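 Note: measures binding of biotinylated aFGF2 protein to printed compounds on slides; z-score merges feature fluorescence and signal-to-noise across triplicate slides.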 As to conditions: higher = more signal.
A short description of assay [4]: binders of probe aFGF10 on microarray, primary screen, stem cell growth factor project, biochemical, small-molecule microarray, fluorescence 635/667 (AID 1071).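 Note: score merges 667 nm spot intensity and signal to noise from triplicate slides.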 As to conditions: higher = more signal.
The target of assay [5] is Neurogenic locus notch homolog protein 2 (Homo sapiens) (UniProt Q04721). Kind of assay: Notch2 binders on small-molecule microarrays, primary screen, biochemical, small-molecule microarray, 635 nm fluorescence, stem cell growth factors (AID 1073). As to conditions: Notch2 binding, higher = more signal.
Sequence of Neurogenic locus notch homolog protein 2 (Homo sapiens) (Q04721 whole entry, looked up, canonical isoform): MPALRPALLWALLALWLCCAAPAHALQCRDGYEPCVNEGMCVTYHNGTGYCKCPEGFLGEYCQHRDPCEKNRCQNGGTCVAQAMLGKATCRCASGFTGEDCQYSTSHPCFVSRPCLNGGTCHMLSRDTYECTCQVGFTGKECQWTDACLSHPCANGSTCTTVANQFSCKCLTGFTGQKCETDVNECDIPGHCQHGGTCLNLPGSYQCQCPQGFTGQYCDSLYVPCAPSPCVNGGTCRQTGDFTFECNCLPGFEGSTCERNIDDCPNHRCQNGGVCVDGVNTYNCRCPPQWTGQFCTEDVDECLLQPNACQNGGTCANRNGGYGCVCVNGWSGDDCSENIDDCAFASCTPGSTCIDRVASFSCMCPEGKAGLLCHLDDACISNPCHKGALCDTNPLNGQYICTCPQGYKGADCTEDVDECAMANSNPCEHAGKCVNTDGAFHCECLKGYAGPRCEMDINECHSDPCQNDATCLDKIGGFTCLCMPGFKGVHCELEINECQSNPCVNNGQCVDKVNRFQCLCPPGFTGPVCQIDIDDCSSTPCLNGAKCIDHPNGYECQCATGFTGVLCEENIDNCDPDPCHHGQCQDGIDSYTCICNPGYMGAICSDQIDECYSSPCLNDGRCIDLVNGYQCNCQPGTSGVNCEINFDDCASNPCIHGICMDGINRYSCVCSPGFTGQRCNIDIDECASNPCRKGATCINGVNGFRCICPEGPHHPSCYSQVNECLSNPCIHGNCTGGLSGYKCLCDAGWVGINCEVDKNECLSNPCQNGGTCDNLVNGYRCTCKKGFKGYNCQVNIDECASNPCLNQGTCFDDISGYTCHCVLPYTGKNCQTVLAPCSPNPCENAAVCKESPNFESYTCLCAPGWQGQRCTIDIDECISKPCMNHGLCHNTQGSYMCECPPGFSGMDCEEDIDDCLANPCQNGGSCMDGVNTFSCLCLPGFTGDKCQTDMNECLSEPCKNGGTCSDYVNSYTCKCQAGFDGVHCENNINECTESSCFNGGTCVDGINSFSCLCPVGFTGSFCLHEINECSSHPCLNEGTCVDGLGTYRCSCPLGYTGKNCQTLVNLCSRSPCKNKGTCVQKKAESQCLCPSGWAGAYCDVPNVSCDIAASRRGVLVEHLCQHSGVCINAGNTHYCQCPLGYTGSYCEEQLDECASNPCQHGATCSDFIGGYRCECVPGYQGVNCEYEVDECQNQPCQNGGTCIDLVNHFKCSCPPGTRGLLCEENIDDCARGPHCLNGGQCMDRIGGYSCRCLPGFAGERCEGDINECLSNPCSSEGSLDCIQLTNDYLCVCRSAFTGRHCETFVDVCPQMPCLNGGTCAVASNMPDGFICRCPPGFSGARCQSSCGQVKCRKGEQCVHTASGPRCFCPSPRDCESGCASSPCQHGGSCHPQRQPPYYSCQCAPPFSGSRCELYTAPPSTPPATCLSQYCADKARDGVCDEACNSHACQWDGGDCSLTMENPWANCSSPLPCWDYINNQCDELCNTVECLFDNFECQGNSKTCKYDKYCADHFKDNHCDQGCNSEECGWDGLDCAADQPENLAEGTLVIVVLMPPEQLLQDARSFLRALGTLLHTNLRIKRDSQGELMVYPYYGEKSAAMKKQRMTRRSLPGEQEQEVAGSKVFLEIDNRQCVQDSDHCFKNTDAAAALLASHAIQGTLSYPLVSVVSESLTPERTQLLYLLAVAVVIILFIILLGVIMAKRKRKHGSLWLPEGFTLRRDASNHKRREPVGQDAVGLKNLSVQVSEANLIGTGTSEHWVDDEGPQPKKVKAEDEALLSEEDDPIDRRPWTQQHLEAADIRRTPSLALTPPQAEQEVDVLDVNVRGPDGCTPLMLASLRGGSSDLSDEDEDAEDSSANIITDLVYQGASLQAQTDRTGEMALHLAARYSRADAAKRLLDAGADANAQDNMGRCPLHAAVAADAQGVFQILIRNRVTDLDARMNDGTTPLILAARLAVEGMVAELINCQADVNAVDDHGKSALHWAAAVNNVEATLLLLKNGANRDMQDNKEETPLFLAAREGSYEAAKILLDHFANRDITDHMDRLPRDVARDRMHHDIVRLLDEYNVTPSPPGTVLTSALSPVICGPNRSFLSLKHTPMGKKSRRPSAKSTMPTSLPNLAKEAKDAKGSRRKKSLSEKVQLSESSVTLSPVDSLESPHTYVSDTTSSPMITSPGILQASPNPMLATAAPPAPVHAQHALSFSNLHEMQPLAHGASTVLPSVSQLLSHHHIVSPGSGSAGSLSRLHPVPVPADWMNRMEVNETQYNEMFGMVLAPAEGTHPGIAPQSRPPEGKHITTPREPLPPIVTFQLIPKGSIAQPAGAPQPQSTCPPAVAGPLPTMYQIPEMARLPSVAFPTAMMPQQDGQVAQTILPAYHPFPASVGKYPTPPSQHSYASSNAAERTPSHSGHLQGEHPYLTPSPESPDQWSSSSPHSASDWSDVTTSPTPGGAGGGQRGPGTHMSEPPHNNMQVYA
In assay [6] the target is Pro-neuregulin-1, membrane-bound isoform (Homo sapiens) (UniProt Q02297). Kind of assay: NRG1 binders on small-molecule microarrays, primary screen, psychiatric disease protein project, biochemical, small-molecule microarray, fluorescence 635/667 (AID 1075).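 Note: score combines 667 nm spot fluorescence with signal to noise.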 Particulars: NRG1 binding, 635 nm fluorescence, higher = more signal.
Sequence of Pro-neuregulin-1, membrane-bound isoform (Homo sapiens) (Q02297 whole entry, looked up, the tested form may be a part, canonical isoform): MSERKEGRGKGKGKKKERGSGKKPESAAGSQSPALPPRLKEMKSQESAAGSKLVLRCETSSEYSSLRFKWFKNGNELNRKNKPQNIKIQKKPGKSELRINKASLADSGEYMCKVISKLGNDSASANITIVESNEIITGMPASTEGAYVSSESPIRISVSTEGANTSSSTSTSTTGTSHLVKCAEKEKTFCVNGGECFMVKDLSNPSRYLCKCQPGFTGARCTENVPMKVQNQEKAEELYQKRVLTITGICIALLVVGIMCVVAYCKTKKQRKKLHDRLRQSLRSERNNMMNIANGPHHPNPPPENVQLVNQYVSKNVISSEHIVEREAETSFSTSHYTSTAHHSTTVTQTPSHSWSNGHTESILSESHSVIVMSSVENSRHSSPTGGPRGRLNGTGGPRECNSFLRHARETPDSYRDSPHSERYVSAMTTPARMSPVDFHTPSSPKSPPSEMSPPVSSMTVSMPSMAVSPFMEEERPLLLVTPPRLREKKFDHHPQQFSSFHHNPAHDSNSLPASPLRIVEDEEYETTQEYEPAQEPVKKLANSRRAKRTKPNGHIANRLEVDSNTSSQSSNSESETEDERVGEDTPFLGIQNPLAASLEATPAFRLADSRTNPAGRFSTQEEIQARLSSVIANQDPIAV
In assay [7] the test system is Neuregulin-1 EGF-like domain. Kind of assay: binders of neuregulin-1 EGF-like domain, primary screen, biochemical, small-molecule microarray, 635 nm fluorescence (AID 1081).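 Note: binding of the protein to compounds printed on small-molecule microarray slides.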 Particulars: small-molecule microarray binding, higher = more signal.
Assay [8] can be described thus: FRG1 promoter luciferase signal modulators, primary screen, FRG1 inhibition for FSHD, cell-based, C2C12 myotubes, firefly/Renilla luciferase, luminescence (AID 1084). Particulars: higher = more signal, called active from +8 up or from −8 down.
A short description of assay [9]: binders of probe aFST on microarray, primary screen, stem cell growth factor project, biochemical, small-molecule microarray, fluorescence 635/667 (AID 1086).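 Note: score merges 667 nm fluorescence with signal-to-noise of each printed compound spot.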 Particulars: higher = more signal.
Assay [10] is described as follows: binders of probe aHhip on microarray, primary screen, stem cell growth factor project, biochemical, small-molecule microarray, fluorescence 635/667 (AID 1087).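 Note: score merges spot fluorescence at 667nm with spot signal to noise ratio.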 As to conditions: higher = more signal.
Assay [11] deals with PRMT1 (protein arginine N-methyltransferase 1). Kind of assay: PRMT1 binders on small-molecule microarrays, primary screen, biochemical, small-molecule microarray, 635 nm fluorescence (AID 1088).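 Note: binding of Prmt1 protein to compounds spotted on small-molecule microarray slides.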 Particulars: small-molecule microarray binding, higher = more signal.
Assay [12] in a line: yeast growth modulation, basal conditions, primary screen, YJM789 clinical isolate, OD600, 24 h (AID 1089).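 Note: growth of clinical yeast isolate S. cerevisiae YJM 789 seeded 1000 cells per well; test concentration not given here.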 Particulars: S. cerevisiae YJM789 growth, higher = more signal, called active from +8 up or from −8 down.
Assay [13] is described as follows: fission yeast growth modulation, primary screen, strain 972, OD600, 24 h, no modulator (AID 1090).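 Note: basal condition with compound alone and no growth modifier present; test concentration not given here.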 Particulars: S. pombe 972 growth, higher = more signal, called active from +8 up or from −8 down.
Assay [14] can be described thus: S. cerevisiae growth modulation with rapamycin, primary screen, strain BY4716, OD600, 96 h (AID 1091). Note: test concentration not given here. As to conditions: higher = more signal, called active from +8 up or from −8 down.
The target of assay [15] is Torsin-1A-interacting protein 2 (Homo sapiens) (UniProt Q8NFQ8). Kind of assay: LULL1 binders on small-molecule microarray, primary screen, cell lysate, human LULL1 lysate, 635/667 nm fluorescence (AID 1092).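 Note: probe is lysate of COS7 cells overexpressing human LULL1; score merges per-feature 667 nm fluorescence with signal-to-noise.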 As to conditions: hLULL1 lysate binding, 635 nm fluorescence, higher = more signal.
Sequence of Torsin-1A-interacting protein 2 (Homo sapiens) (Q8NFQ8 whole entry, looked up): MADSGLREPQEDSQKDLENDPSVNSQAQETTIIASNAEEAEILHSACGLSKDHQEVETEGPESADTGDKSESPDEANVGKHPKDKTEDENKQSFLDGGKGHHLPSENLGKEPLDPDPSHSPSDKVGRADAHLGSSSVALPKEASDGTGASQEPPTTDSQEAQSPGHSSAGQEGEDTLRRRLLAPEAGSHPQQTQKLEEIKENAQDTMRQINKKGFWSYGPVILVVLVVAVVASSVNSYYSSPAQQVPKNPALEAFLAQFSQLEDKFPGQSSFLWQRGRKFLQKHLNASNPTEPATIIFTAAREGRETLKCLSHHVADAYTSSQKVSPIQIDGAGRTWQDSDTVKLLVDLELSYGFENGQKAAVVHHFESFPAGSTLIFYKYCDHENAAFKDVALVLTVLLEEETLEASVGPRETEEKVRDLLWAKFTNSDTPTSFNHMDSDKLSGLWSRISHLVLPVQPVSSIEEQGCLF
A short description of assay [16]: E. coli growth modulation, two-sided OD650, primary screen, E. coli filamentation project, strain DRC41, 24 h (AID 1093).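 Note: MC1000 strain lacking acrAB efflux and sulA so SOS filamentation is blocked; test concentration not given here.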 Particulars: OD650, 24 h, higher = more signal, called active from +8 up or from −8 down.
Assay [17] in a line: small-molecule microarray binders of probe aLefty2, primary screen, biochemical, biotinylated probe, 635/667 nm fluorescence (AID 1094).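 Note: score merges spot fluorescence near 667 nm with spot signal-to-noise ratio.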 As to conditions: higher = more signal.
Assay [18] deals with Noggin (protein binding on small-molecule microarray). Kind of assay: Noggin binders on small-molecule microarray, primary screen, biochemical, 635/667 nm fluorescence (AID 1095).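 Note: score merges 667 nm feature fluorescence with signal to noise over triplicate slides.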 As to conditions: 635 nm fluorescence, higher = more signal.
Assay [19] addresses Neurogenic locus notch homolog protein 3 (Homo sapiens) (UniProt Q9UM47). Kind of assay: NOTCH3 binders on small-molecule microarray, primary screen, biochemical, 635/667 nm fluorescence (AID 1096). Particulars: NOTCH3 binding, 635 nm fluorescence, higher = more signal.
The nature of assay [20]: small-molecule microarray binders of probe aEGFR, primary screen, biochemical, biotinylated probe, 635/667 nm fluorescence (AID 1097).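 Note: probe is a biotinylated anti-EGFR antibody binding compounds printed on slides; score combines fluorescence near 667 nm and signal to noise of each spot.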 As to conditions: higher = more signal.

Active and inactive are the calls of the source.

Consider `COc1ccc([Si](C)(C)[C@@H]2[C@@H](CC(=O)N(CCO)Cc3ccccc3)O[C@]3(C(=O)N(C)c4c(Br)cc(C)cc43)[C@H]2C)cc1`, for which the composite z-score in assay [1] is -0.106; in [2] it was -0.0018; in [3] it was -0.13; in assay [4] it was 0.33; in assay [5], -0.561; in [6] it was 0.679. Further, the composite z-score in [7] is 0.508; in assay [9], -0.051; in [10], 0.0052; in assay [11], 1.37; in assay [15], 0.214; in assay [17], -0.149. Moreover, the values for the composite z-score in assay [18], in assay [19] and in [20] were 1.56, 0.92 and -0.0978, respectively. In addition, the z-score is -3.19 (inactive) in assay [8]; -0.8 (inactive) in [12]; 0.0424 (inactive) in [13]; 0.991 (inactive) in assay [14]; -1.37 (inactive) in assay [16].
`COCCOC(=O)N1C(=O)[C@@]2(c3cc(C#CCC(C(=O)OC)C(=O)OC)ccc31)[C@H](C(=O)N1CCCCCCC1)[C@H]1C(=O)O[C@H](c3ccccc3)[C@H](c3ccccc3)N1[C@@H]2c1ccc(O)cc1`: the composite z-score in assay [1] is 2.64; in assay [2] it was 0.745; in assay [3], 0.146; in assay [4], 0.344; in [5], 1.26; in [6] it was 1.33. Further, the composite z-score in assay [7] worked out at 1.25; in assay [9], 2.37; in [10], 0.801; in assay [11], 1.49; in assay [15] it was 3.19; in assay [17], 1.06. Moreover, the composite z-score in assay [18] was determined as 1.37; in [19], 1.07; in [20] it was 0.456. The z-score in [8] was 0.741 (inactive); in [12], 0.405 (inactive); in assay [13], -0.866 (inactive); in [14], 1.15 (inactive); in assay [16] it was 1.04 (inactive).
As to `COCCCNC(=O)[C@@]1(Cc2ccccc2CN=[N+]=[N-])N=C(c2ccc(OCCCO)cc2)O[C@H]1c1ccccc1N=[N+]=[N-]`, the composite z-score came to 0.749 in [1]; 1.06 in assay [2]; 0.0524 in [3]; 1.18 in [4]; 1.18 in assay [5]; 0.765 in assay [6]. Further, the composite z-score in [7] was determined as 1.05; in assay [9], 1.27; in assay [10] it was 0.351; in [11] it was 1.31; in assay [15] it was 2.67; in [17], 0.214. Also, the composite z-score came to 0.399 in [18], 0.671 in assay [19] and 0.525 in assay [20]. Besides, the z-score was -1.21 (inactive) in assay [8]; -0.299 (inactive) in assay [12]; -0.954 (inactive) in [13]; 2.08 (inactive) in assay [14]; 2.53 (inactive) in assay [16].
Turning to `COC(=O)C(CC#Cc1ccc2c(c1)[C@]1(C(=O)N2)[C@H](c2ccc(O)cc2)N2[C@H](c3ccccc3)[C@H](c3ccccc3)OC(=O)[C@H]2[C@@H]1C(N)=O)C(=O)OC`, the composite z-score in assay [1] is 0.659; in [2] it was -0.392; in assay [3] it was -0.168; in assay [4] it was -1.89; in assay [5], -1.06; in assay [6], -0.605. Moreover, the composite z-score in assay [7] is -0.777; in assay [9], -0.611; in [10], -0.245; in [11] it was -1.37; in assay [15], -0.759; in assay [17] it was -0.189. Moreover, the values for the composite z-score in assay [18], in [19] and in assay [20] were -2.58, -1.06 and 0.162, respectively. The z-score in assay [8] was -0.719 (inactive); in assay [12], -0.731 (inactive); in [13], -0.55 (inactive); in [14] it was -0.438 (inactive); in assay [16] it was 2.23 (inactive).
As for `CCOC(=O)C[C@H]1[C@H](OC(=O)Cc2ccc3c(c2)OCO3)[C@@H](NC(=O)c2ccccc2)c2cc(OCCCO)ccc2N1C(=O)c1ccccc1`, the composite z-score is -0.23 in [1]; 0.122 in [2]; -0.0687 in assay [3]; 0.346 in assay [4]; 0.228 in assay [5]; -0.109 in assay [6]. Further, the composite z-score is 0.895 in assay [7]; 0.0452 in assay [9]; -0.0237 in [10]; 0.267 in assay [11]; 1.27 in assay [15]; -0.166 in assay [17]. For the same compound, the results for the composite z-score in [18], in assay [19] and in assay [20] were 0.53, 0.713 and -0.125, respectively. Also, the z-score in [8] is -1.73 (inactive); in [12], -0.0172 (inactive); in [13], -0.462 (inactive); in assay [14] it was 0.205 (inactive); in [16], 1.48 (inactive).
